# Hits are enriched below; roughly 0.9% of the tested compounds scored in any of these assays.
# Six1-Eya2 blk: qHTS Assay for Inhibitors of the Six1/Eya2 Interaction | Homeobox protein SIX1 (Homo sapiens) + Protein phosphatase EYA2 (Homo sapiens), … | actives 0.56% (n = 360,000) | AlphaScreen GST-Six1/His-Eya2 binding, biochemical; active compounds read low | activity change, % (test concentration not listed); in the data active = activity change below about -65%; inconclusive = mostly about -30% to -63%; also: % is scaled to controls: 0 for no effect and ±100 for the full control effect
#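 GST-Six1 + His-Eya2 (5X stock: 250/500 nM); Tris pH 8.0, 300 mM NaCl, 0.05% BSA, 0.02% Tween 20; GSH donor/Ni acceptor beads; 1 h 37 °C dark; AlphaScreen readout.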
# CtBP-E1A blk: qHTS Assay for Inhibitors of the CtBP/E1A Interaction; CtBP / adenovirus E1A interaction (AlphaScreen); AlphaScreen GST-E1A/His-CtBP binding, 1536-well; active compounds read low; activity change, % (no concentration beside the values); actives 0.49% (n = 340,000); AID 651724, 2012; in the data active = activity change below about -65%; inconclusive = mostly about -30% to -63%; also: % is scaled to controls: 0 for no effect and ±100 for the full control effect
#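 Homogeneous bead-based format: GST-tagged E1A captured on glutathione donor beads, His-tagged CtBP on nickel acceptor beads; compounds precede bead addition by 2 h at 37 °C.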
# L3MBTL1 inh-1: qHTS Assay for the Inhibitors of L3MBTL1; Lethal(3)malignant brain tumor-like protein 1 (Homo sapiens), Q9Y468; AlphaScreen L3MBTL1–H3K9me1 peptide binding; Potency, µM (titrated, usually from 57.1 µM), for the others: top-dose activity, negative = inhibition, most hits filed as inhibitors; actives 0.66% (n = 230,000); AID 485360, 2010; also: potency is read from the fitted curve at half-maximal effect; % is scaled to controls: 0 for no effect and ±100 for the full control effect; nearly all actives have a fitted effect of over 60% in size
#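 Displacement of a biotinylated histone H3(1-15) peptide monomethylated at Lys9 (75 nM) from L3MBTL1 (50 nM) was measured by AlphaScreen after a 30 min room-temperature compound incubation; cefsulodin titration served as intraplate control.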
# B2AR arrestin: qHTS assay of beta-arrestin-biased ligands of beta2-adrenergic receptor | Beta-2 adrenergic receptor (Homo sapiens), P07550 | beta-arrestin recruitment to beta2AR, cell-based reporter | Potency, µM (highest dose often 46.1 µM), for the others: at the top dose activation, usual class: activators | actives 0.02% (n = 330,000) | AID 492947, 2010;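 also: potency is read from the fitted curve at half-maximal effect; 0% = DMSO controls and full agonism = EC100 isoproterenol or metaproterenol; nearly all actives have a fitted effect of over 65% in size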
# Target sequence (P07550 whole entry, looked up): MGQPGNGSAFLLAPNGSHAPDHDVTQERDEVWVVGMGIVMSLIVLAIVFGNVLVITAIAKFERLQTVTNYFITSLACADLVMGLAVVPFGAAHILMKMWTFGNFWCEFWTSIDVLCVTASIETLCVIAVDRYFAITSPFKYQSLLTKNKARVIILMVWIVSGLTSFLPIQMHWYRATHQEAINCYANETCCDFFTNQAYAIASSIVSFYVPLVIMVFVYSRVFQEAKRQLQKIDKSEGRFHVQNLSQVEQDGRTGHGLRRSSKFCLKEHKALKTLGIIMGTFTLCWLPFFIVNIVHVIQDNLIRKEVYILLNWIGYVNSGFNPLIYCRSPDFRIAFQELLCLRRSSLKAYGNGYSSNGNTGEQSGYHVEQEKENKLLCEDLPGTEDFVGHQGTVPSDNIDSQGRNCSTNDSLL
# Eya2 inh: qHTS Assay for Inhibitors of the Phosphatase Activity of Eya2; Protein phosphatase EYA2 (Homo sapiens), O00167; recombinant Eya2, OMFP fluorescence dephosphorylation (OMFP is methylfluorescein phosphate); Potency, µM (series often up to 76.9 µM), without a hit: top-dose activity, negative = inhibition, usual class: inhibitors; actives 0.006% (n = 330,000); AID 488837, 2010; also: potency is read from the fitted curve at half-maximal effect; % is scaled to controls: 0 for no effect and ±100 for the full control effect
#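 Eya2 protein (added as 0.2 uM solution) was preincubated with compound for 10 min at ambient temperature in 50 mM HEPES pH 7.5, 50 mM NaCl, 5 uM MgCl2, 0.05% BSA, 1 mM DTT. OMFP (added at 50 uM) then reacted 10 min; fluorescence read at 485/525 nm.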
# L3MBTL1 inh-2: qHTS Assay for the Inhibitors of L3MBTL1: Hit Validation; shares compounds with L3MBTL1 inh-1; L3MBTL1 methyl-lysine binding inhibition, biochemical qHTS; Potency, µM, hits mostly inhibitors; actives 91% (n = 500); also: potency is read from the fitted curve at half-maximal effect; nearly all actives have a fitted effect of over 70% in size
# L3MBTL1 ctr: qHTS Assay for the Inhibitors of L3MBTL1: Hit Validationin AlphaScreen Counterscreen; shares compounds with L3MBTL1 inh-1; AlphaScreen counterscreen, signal inhibition; Potency, µM (titrated, usually from 57.1 µM), for the others: at the top dose activity change, negative = inhibition, actives largely listed as inhibitors; 500 tested, under 10 active; AID 602224, 2012; also: potency is read from the fitted curve at half-maximal effect; 0% is about no effect
# * marks the source's active call; other numbers are inactive results; u = inconclusive; x = no result shown. Unless noted, calls follow the shape of the dose curve; as a rule, active = well fitted curve in the direction sought with a large enough effect; inconclusive = small, poorly fitted or top-dose-only effect, or another doubt; inactive = no such curve, though single readings can be large; an effect the other way counts as inactive or inconclusive.
SMILES,Six1-Eya2 blk,CtBP-E1A blk,L3MBTL1 inh-1,B2AR arrestin,Eya2 inh,L3MBTL1 inh-2,L3MBTL1 ctr
CC(=O)Nc1ccc(Cl)cc1C(=O)c1ccc[nH]1,1.4,0.8,x,x,x,x,x
Cc1ccc(NC(=O)CN2C(=O)N/C(=C/c3cc(C)n(-c4cccc(C(=O)O)c4)c3C)C2=O)cc1,u,-19.1,25.1µM*,0.0%,-3.4%,16.8*,-13.4%
O=C(NCc1ccco1)c1cc2ccc(O)cc2oc1=O,-10.2,-3.1,20µM*,0.0%,6.4%,9.47*,2.5%
COc1ccc(Cc2c(O)nc(SCC(C)C)[nH]c2=O)cc1,-3.9,-2.6,-7.2%,-1.1%,-6.3%,x,x
Cc1ccc(C2=NN=C(NC(=O)CSc3nc(C)cc(C)n3)SC2)cc1,x,x,-12.4%,-0.4%,1.0%,x,x
N#C/C(=C/c1cccn1-c1cccc(C(=O)O)c1)c1ccc(Cl)cc1,-29.0,3.9,25.1µM*,-0.3%,6.5%,23.8*,u
COc1ccc(Cc2nnc(NC(=O)Cc3cccs3)s2)cc1OC,-13.4,5.3,6.31µM*,-0.3%,-7.2%,10.6*,-6.9%
CSc1nc(NCCOCCO)c2sc3nc(-c4ccco4)c4c(c3c2n1)CCC4,u,-25.6,5.62µM*,-0.6%,0.8%,2.67*,-6.0%
O=C(O)c1cc(-c2ccc(/C=C3\NC(=O)N(c4ccccc4)C3=O)o2)ccc1Cl,-16.5,3.1,20µM*,0.2%,1.3%,2.99*,3.0%
Cc1cccc(C)c1NC(=O)CN(C)C(=O)c1ccc(N2C(=O)CCC2=O)cc1,-3.1,8.6,3.0%,-0.2%,20.6%,x,x
O=C(O)c1cccc(-n2cccc2/C=C/[N+](=O)[O-])c1,u,5.8,2.82µM*,-0.3%,16.6%,1.68*,4.8%
O=C(O)c1cccc(-n2cccc2/C=N/O)c1,-29.9,3.9,10µM*,0.0%,19.5%,2.38*,11.5%
N#CC(C#N)=Cc1c[nH]c(=O)c(C#N)c1Nc1ccccc1,-17.0,-28.8,x,x,x,x,x
O=C(Nc1cc(Cl)cc(Cl)c1)N[C@@H]1CC[C@@H](CCNS(=O)(=O)c2cccc(F)c2)O[C@@H]1CO,-8.3,0.3,x,x,x,x,x
O=C1C2C(C(=O)N1/N=C/c1cc([N+](=O)[O-])ccc1O)C1C=CC2C12CC2 (stereo unspecified),4.0,7.5,-5.5%,0.0%,12.2%,x,x
CC(C)NC(=O)N(C)C[C@@H]1Oc2cc(Br)ccc2S(=O)(=O)N([C@@H](C)CO)C[C@H]1C,3.4,5.3,x,x,x,x,x
CCN(CC)C(=O)c1ccccc1NC(=O)c1cccc(S(=O)(=O)N(CC)CC)c1,6.9,0.0,4.3%,-0.2%,0.1%,x,x
NC(=O)c1ccc(Nc2nnc(-c3ccc(O)cc3)c3ccccc23)cc1,u,-3.4,-2.9%,0.1%,5.3%,x,x
CCOc1ccccc1/C=N/NC(=O)c1cccc(S(=O)(=O)N(CC)CC)c1,-11.8,-16.7,-1.0%,0.5%,9.7%,x,x
O=C(c1cccc(S(=O)(=O)N2CCCc3ccccc32)c1)N1CCN(c2ccccc2)CC1,3.4,3.0,-10.5%,0.1%,-26.7%,x,x
CC(C)[C@H](NC(=O)c1ccc(C(C)(C)C)cc1)C(=O)N1CCN(Cc2ccc3c(c2)OCO3)CC1,1.7,-3.8,-11.4%,0.0%,-2.2%,x,x
Fc1ccc(NC(=S)NCc2ccccc2Cl)cc1,8.6,14.6,-2.4%,-0.1%,3.4%,x,x
Cc1cc(C)n2c(SC/C(O)=C(\C#N)c3nc4ccccc4[nH]3)nnc2n1,-16.0,u,15.8µM*,0.3%,8.3%,5.97*,-19.8%
CCOC(=O)CCN(c1ccccc1)S(=O)(=O)c1ccc(-c2ccc(=O)[nH]n2)s1,-6.9,-9.7,x,0.5%,-0.4%,x,x
NC(=S)N/N=C/c1ccccc1,1.7,14.0,4.3%,-0.5%,3.8%,x,x
SMILES,Six1-Eya2 blk,CtBP-E1A blk,L3MBTL1 inh-1,B2AR arrestin,Eya2 inh,L3MBTL1 inh-2,L3MBTL1 ctr
COc1ccc(S(=O)(=O)NCCOc2cccc3cccnc23)cc1OC,3.1,4.2,1.3%,0.1%,-1.2%,x,x
Cc1ccc(/C=C/C(=O)N2CCc3ccccc32)o1,-25.4,3.2,31.6µM*,2.8%,-2.8%,5.97*,-1.1%
N#CC(C#N)=Cc1cccn1-c1ccc(C(=O)O)cc1,-14.9,5.0,2µM*,0.0%,14.4%,2.99*,15.9%
O=c1cc(C(F)(F)F)nc(-n2[nH]c3c(c2=O)CCCC3)[nH]1,-84.6*,-87.5*,8.91µM*,-1.0%,u,u,46.1%
Cc1ccccc1C(=O)NNC(=O)CSc1nc2ccccc2c(=O)[nH]1,9.4,-0.6,-0.4%,0.3%,7.3%,x,x
Cc1sc(NC(=O)c2sc3nc4c(C)cccc4cc3c2N)c(C#N)c1C,-9.4,-24.5,17.8µM*,-0.6%,18.9%,6.7*,-2.1%
O=C(O)c1cccc(-n2cccc2/C=C\[N+](=O)[O-])c1,-21.5,-9.1,31.6µM*,0.4%,-9.1%,21.2*,13.5%
COC(=O)Cc1cc(=O)n(-c2nc3ccccc3[nH]2)[nH]1,-91.8*,-85.8*,12.6µM*,0.6%,-4.0%,6.7*,u
COc1ccc(C2=Nn3c(nnc3-c3ccccn3)SC2)cc1OC,-77.4*,-82.0*,25.1µM*,0.1%,-1.3%,u,-19.1%
O=C1OC(c2cccs2)=N/C1=C/c1ccc(-c2cccc(C(=O)O)c2)o1,-19.8,-3.0,0.562µM*,0.1%,13.0%,3.36*,-6.2%
CCOC(=O)c1c(-c2ccco2)csc1NC(=O)COC(=O)c1cnc(C)cn1,-9.0,-2.1,31.6µM*,-0.1%,-13.3%,23.8*,-0.2%
Cc1ccc(CN2C(=O)N/C(=C\c3cccn3-c3cccc(C(=O)O)c3)C2=O)cc1,u,-3.8,2.51µM*,0.5%,3.4%,2.67*,-20.3%
O=C1/C(=C/c2ccco2)Cc2ccccc21,-29.0,1.6,-11.5%,-0.2%,-6.4%,x,x
O=C(N/N=C/c1cc(Br)c(Br)o1)c1ccc2c(c1)OCCO2,-27.5,-4.1,u,-0.2%,-4.6%,x,x
